Rows were chosen to be rich in hits. Some 18% of all compounds tested hit in one or more screens of this group.
Gal4-VP16 FLuc = counter-screen for ROR gamma inhibitors: Gal4-VP16 reporter. Potency, µM (top dose mostly 53.6 µM), for the others: top-dose activity, negative = inhibition, actives largely listed as inhibitors. 3.5% of 310,000 active. AID 2546. Drosophila S2 Gal4-VP16 UAS-luciferase, luminescence, 20 h;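 note: Gal4-VP16 expression switched on by copper sulfate through the metallothionein promoter; potency is the fitted concentration of half-maximal effect; nearly all actives have a fitted effect of over 50% in size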
LDHA inh = inhibitors of human lactate dehydrogenase A. P00338. purified LDHA, NADH/diaphorase-resazurin fluorescence; active compounds read low. activity change, % (values are at about 110 or 230 µM). 0.15% of 480,000 active. AID 1347041; in the data active = activity change below about -30%; inconclusive = mostly about -25% to -30%;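 note: plate controls were DMSO wells for no effect and wells without enzyme for full effect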
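Human LDH5 at 2 nM final in Tris HCl pH 7.4 with 0.06 mM NADH and 0.2 mM pyruvate, reacted 5 minutes at room temperature. Remaining NADH coupled via diaphorase/resazurin; resorufin fluorescence read at 0 and 20 minutes, normalized to enzyme-free and DMSO wells.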
DT40 TDP1 CPT = DT40-hTDP1 cell growth loss with CPT; chicken DT40 Tdp1-/-;hTDP1 cells + 20 nM CPT, ATP luminescence, 48 h; Potency, µM (titrated, usually from 46.2 µM), for inactives: at the highest dose activity change, negative = growth inhibition, actives largely listed as inhibitors; 12% of 420,000 active; note: potency is the fitted concentration of half-maximal effect; nearly all actives have a fitted effect of over 55% in size
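Chicken DT40 Tdp1-/- cells complemented with human TDP1, 400 cells/well, exposed to compounds plus 20 nM camptothecin for at least 48 h at 37 C; viability read as ATP content by CellTiter-Glo luminescence.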
DT40 TDP1 no CPT = qHTS for Inhibitors of human tyrosyl-DNA phosphodiesterase 1 (TDP1): qHTS in cells in absence of CPT. DT40 Tdp1-/- hTDP1 cells, no CPT, ATP luminescence, 48 h. Potency, µM (series often up to 46.2 µM), inactives show top-dose activity change, negative = growth inhibition, actives largely listed as inhibitors. 15% of 420,000 active. AID 686978, 2013; note: potency is the fitted concentration of half-maximal effect; nearly all actives have a fitted effect of over 55% in size
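DT40 Tdp1-/-;hTDP1 cells, no CPT (DMSO vehicle only), 400 cells/well; compounds pin-transferred; ≥48 hr, 37 °C; CellTiter-Glo 30 min RT dark, luminescence read.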
RORg inh = ROR gamma (mouse) transcription inhibition. Potency, µM (top dose mostly 53.6 µM), for the others: at the highest dose activity change, negative = inhibition, most hits filed as inhibitors. Drosophila S2 Gal4-RORgamma UAS-luciferase reporter, 20 h. 5.4% of 310,000 active; note: potency is the fitted concentration of half-maximal effect; nearly all actives have a fitted effect of over 60% in size
Target sequence (P51450 whole entry, looked up, the tested form may be a part): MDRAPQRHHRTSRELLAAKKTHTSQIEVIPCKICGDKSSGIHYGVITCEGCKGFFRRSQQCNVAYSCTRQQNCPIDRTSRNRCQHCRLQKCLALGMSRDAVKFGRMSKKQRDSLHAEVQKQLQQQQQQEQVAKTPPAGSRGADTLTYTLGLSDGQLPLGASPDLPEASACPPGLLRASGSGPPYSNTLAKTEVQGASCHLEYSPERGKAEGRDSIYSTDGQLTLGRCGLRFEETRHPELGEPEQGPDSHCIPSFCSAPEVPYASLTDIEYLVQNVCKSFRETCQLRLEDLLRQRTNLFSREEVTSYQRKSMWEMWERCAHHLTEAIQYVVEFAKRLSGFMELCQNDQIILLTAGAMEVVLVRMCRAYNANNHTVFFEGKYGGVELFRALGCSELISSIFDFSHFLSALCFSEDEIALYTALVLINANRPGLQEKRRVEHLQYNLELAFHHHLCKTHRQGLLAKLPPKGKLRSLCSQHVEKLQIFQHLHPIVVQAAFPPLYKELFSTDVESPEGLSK
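Using a luciferase readout, inhibitors were identified by reduced reporter activity in Drosophila cells coexpressing a copper-inducible Gal4–ROR gamma fusion and UAS-driven Photinus luciferase, incubated 20 hr after 700 uM copper sulfate.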
IL-1B inflam inh = inflammasome signaling inhibition, IL-1 beta readout | THP-1 LPS/ATP IL-1B secretion, AlphaLISA, 16 h; active compounds read low | activity change, % at 57.5 µM | 4.7% of 360,000 active | AID 743279; in the data active = activity change below about -50%; inconclusive = mostly about -30% to -49%
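Secreted IL-1B measured by AlphaLISA bead assay after 16 h compound exposure of THP-1 cells; compounds (final up to 57.5 uM) added 1 h before LPS (250 ng/mL) and ATP (1.25 mM) stimulation; lower signal means less secretion.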
Numbers without * were called inactive; ? = inconclusive; / = no result given; [ ] = remark or other dose. Unless noted, calls come from the whole dose curve; as a rule, active = well fitted curve in the direction sought with a large enough effect; inconclusive = small, poorly fitted or top-dose-only effect, or another doubt; inactive = no such curve, though single readings can be large; an effect the other way counts as inactive or inconclusive. Unless noted, % is set by controls: 0 for no effect and ±100 for the full control effect.

SMILES	Gal4-VP16 FLuc	LDHA inh	DT40 TDP1 CPT	DT40 TDP1 no CPT	RORg inh	IL-1B inflam inh
COCCNc1oc(-c2ccccc2Cl)nc1S(=O)(=O)c1ccc(C)cc1	/	-8.4	?	?	/	-57.1*
CCOC(=O)c1c(NC(=O)CN2CCCc3ccccc32)sc(C)c1C	?	1.8	?	?	?	14.5
O=c1[nH]c2ccc(-c3csc(Nc4ccc(F)cc4)n3)cc2o1	/	-0.9	/	/	/	/
COc1cc(NC(=O)COc2coc(CN3CCSCC3)cc2=O)cc(OC)c1	/	-11.3	/	/	/	/
O=C(Oc1ccc(N(Cc2cccs2)C2=NS(=O)(=O)c3ccccc32)cc1)c1ccccc1	-3.8%	-7.0	?	23.1µM*	0.5%	6.6
Cc1cccc(NC(=O)COc2ncnc3ccccc23)c1	/	5.6	/	/	/	/
Cn1c(SCC(=O)NCCc2ccccc2)ncc(C(=O)Nc2ccccc2)c1=O	/	-4.5	?	13µM*	/	-4.1
CCN1C[C@@H]2[C@@H]3C(=O)N(Cc4ccccc4)C(=O)[C@@H]3[C@](CC)(C1=O)N2C(=O)c1ccc(Cl)c(Cl)c1	/	4.5	16.4µM*	25.9µM*	/	-14.2
CCOc1c(CC2C(=O)Nc3ccc(Br)cc32)cccc1OC (stereo not given)	/	0.9	?	16.4µM*	/	/
O=C(Nc1nc2ccccc2s1)c1ccc([N+](=O)[O-])o1	-0.2%	-5.1	14.6µM*	8.2µM*	-23.6%	-67.8*
O=C(N/N=C/c1ccc2nccnc2c1)c1ccncc1	-3.0%	-2.7	-18.3%	-18.1%	25.8%	-5.6
O=C(N/N=C/c1ccccn1)c1ccc([N+](=O)[O-])cc1Cl	?	-3.5	?	-19.5%	11.2µM*	13.6
CC(=O)c1ccc(NC(=O)[C@H](C(C)C)n2nnc3ccccc3c2=O)cc1	/	3.8	/	/	/	/
CCn1c(=O)c2cc(C(=O)N3CCN(C)CC3)sc2c2ccccc21	1.5%	-3.2	4.7%	?	21.5%	-22.0
Cc1cc(C)cc(OC(=O)c2cnc(C)cn2)c1	/	0.5	/	/	/	/
O/N=C/c1ccccc1OCc1ccc(Cl)cc1	7.0%	-3.9	-3.1%	0.5%	17.4%	-95.8*
COc1cccc(C2c3cc4c(cc3OC(N3CCOCC3)C2C)OCO4)c1O (stereo not given)	/	-6.2	-91.3%	8.2µM*	/	-0.1
CN1C[C@@H]2[C@@H]3C(=O)N(Cc4ccccc4)C(=O)[C@@H]3[C@](Cc3ccccc3)(C1=O)N2C(=O)c1ccccc1	/	-10.9	?	?	/	10.9
O=C(N/N=C/c1ccc(Br)s1)c1cccnc1	15.8µM*	-3.8	-6.7%	-10.7%	1.26µM*	-4.8
CCc1nnc(NC(=O)CN2CCN(Cc3cccc(Cl)c3)CC2)s1	?	-4.7	3.6%	-24.2%	2.51µM*	30.4
COc1cc(/C=C/C(=O)N2CCC=CC2=O)cc(OC)c1OC	7.94µM*	-2.5	2.06µM*	1.84µM*	3.55µM*	-102.6*
O=C1C(Cl)=C(N2CCCCC2)C(=O)C(Cl)=C1c1cnc(N2CCCCC2)s1	?	57.2	0.92µM*	0.92µM*	?	-71.3*
CC(C)c1cc(C(=O)N2CCCC(N3CCN(c4ccc(F)cc4)CC3)C2)no1 (stereo not given)	-11.8%	-2.9	?	?	?	23.4
Cc1ccc(C)c(CC(=O)N2CCCC(c3cc(C(=O)NCc4cccnc4)no3)C2)c1 (stereo not given)	/	-4.8	?	14.6µM*	/	2.8
COc1ccc(N(C(=O)c2cccs2)C2C=CS(=O)(=O)C2)c(OC)c1 (stereo not given)	/	-1.0	/	/	/	/
SMILES	Gal4-VP16 FLuc	LDHA inh	DT40 TDP1 CPT	DT40 TDP1 no CPT	RORg inh	IL-1B inflam inh
CC1(C(=O)N2CCCCC2)CCN1C(=O)C1(c2ccccc2)CC1 (stereo not given)	/	-4.3	0.5%	-6.5%	/	21.2
CCc1ccc(S(=O)(=O)c2cn(C)c3cc(N4CCOCC4)c(F)cc3c2=O)cc1	/	-11.8	-29.4%	-29.5%	/	/
CC1=NC(=O)C(N=Nc2ccccc2C(=O)O)N1c1ccccc1 (stereo not given)	-6.8%	3.7	7.31µM*	13µM*	-23.8%	35.8
CCOC(=O)C1(CCc2ccccc2)CCN(Cc2cccc3nccnc23)CC1	-23.1%	0.7	20.6µM*	16.4µM*	-27.7%	?
CCOc1cccc(-c2cc(C(=O)O)c3ccccc3n2)c1	/	1.6	/	/	/	/
Cn1nnnc1SCC(=O)N1c2ccccc2Sc2ccc(Cl)cc21	27.6%	-6.1	?	20.6µM*	34.1%	-7.7
COCCCn1c(=N)c(C(=O)NCc2ccc3c(c2)OCO3)cc2c(=O)n3cccc(C)c3nc21	/	2.8	-4.1%	26.2%	/	0.4
CC(Oc1ccc(F)cc1)C(=O)Oc1ccc(N(C)S(=O)(=O)c2ccccc2)cc1 (stereo not given)	/	-3.1	-22.8%	-26.3%	/	6.0
CC(=O)Nc1ccc(C)cc1S(=O)(=O)n1cc2c(=O)n(C)c(=O)n(C)c2n1	/	-0.6	/	/	/	/
CCCN(CCC)CCCNC(=O)c1cc2c(=O)n(C)c3ccccc3c2s1	/	2.5	?	18.4µM*	/	/
COCC(=O)N1c2nc(C(C)C)nn2C2(CCCCC2)[C@@H]2CCCC[C@@H]21	/	-4.4	2.91µM*	2.91µM*	/	/
COc1ccccc1NC(=O)C(=O)NCCC1CCCCN1S(=O)(=O)c1ccc(F)cc1 (stereo not given)	/	0.4	14.6µM*	18.4µM*	/	-23.6
COc1cc(C2NC(=O)N(C)C(C)=C2C(=O)OC2CCCC2)cc(Br)c1O (stereo not given)	/	-2.8	/	/	/	/
Cc1cccc(-c2nc(C#N)c(N3CCN(C(=O)c4ccc(F)cc4)CC3)o2)c1	/	-0.1	/	/	/	/
COc1ccc(CNc2ncnc3cc(Cl)ccc23)cc1	?	-0.1	14.6µM*	13µM*	-35.6%	55.9
COc1ccc(C2=C(N3CCN(c4cccc(C)c4)C(C)C3)c3ccccc3C2=O)cc1 (stereo not given)	/	-1.7	20.6µM*	25.9µM*	/	/
CCOC(=O)C(C)Oc1ccc2c(=O)c(-c3ccc(Cl)cc3)coc2c1 (stereo not given)	/	-14.2	/	/	/	/
CCOc1ccc(CCNC(=O)c2ccc(C)c(-n3cnc4cccnc43)c2)cc1	/	-4.0	?	?	/	/
CCOc1ccc(CCNC(=O)CCc2c(C)nn(C)c2C)cc1OCC	/	-6.3	/	/	/	/
Cc1ccc(C(=O)/C=C\NCc2ccccc2)cc1	?	-3.5	-16.9%	-4.8%	6.8%	?
COc1cccc(-c2cc(C(=O)N3CCN(C(c4ccccc4)c4ccccc4)CC3)no2)c1	4.0%	-2.3	20.6µM*	25.9µM*	14.0%	-8.9
Cc1cc(C)c(O)c(-c2n[nH]c3c2C(c2cccc(O)c2)N(Cc2cccnc2)C3=O)c1 (stereo not given)	/	4.0	/	/	/	/

High-throughput results as filed in PubChem BioAssay.
